Reference: PubChem BioAssay AID686978 (National Center for Advancing Translational Sciences (NCATS), 2013)
About 64,000 (15%) of roughly 420,000 compounds were called active. Not shown: some 27% with an inconclusive outcome. Calls follow the shape of the dose curve; as a rule, active = well fitted inhibition curve with a large enough effect; inconclusive = small, poorly fitted or top-dose-only effect; inactive = flat fitted curve, though single readings scatter. These entries were drawn from the full list.
% is scaled to controls: 0 for no effect and ±100 for the full control effect; potency is read from the fitted curve at half-maximal effect.

Test: qHTS for Inhibitors of human tyrosyl-DNA phosphodiesterase 1 (TDP1): qHTS in cells in absence of CPT; also: nearly all actives have a fitted effect of over 55% in size
Settings: DT40 Tdp1-/- hTDP1 cells, no CPT, ATP luminescence, 48 h; activity change, negative = growth inhibition: at 46.2 µM (top of the series)
How it was run: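 Growth kinetics read by CellTiter-Glo luminescence after ≥48 hr at 37 °C. Cells: DT40 Tdp1-/- stably carrying human TDP1, 400 per well, compound exposure in the absence of CPT (DMSO vehicle).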
With `Cc1ccc(OCC(=O)OCc2cc(=O)n3nc(C4CC4)sc3n2)cc1` the “activity change, negative = growth inhibition” value was -8.76% (inactive).
With `COc1ccccc1CNS(=O)(=O)c1ccc2c(c1)NC(=O)CS2` the “activity change, negative = growth inhibition” value was -27.6% (inactive).
In the case of `COc1ccc(/C(N)=N/OC(=O)Cc2ccccc2)cc1`, the “activity change, negative = growth inhibition” value was -2.57% (inactive).
For `Cc1nn(Cc2ccc(F)cc2)c(C)c1NC(=O)c1cccnc1Cl`, the “activity change, negative = growth inhibition” value was 0.0616% (inactive).
In the case of `Cc1ccc(O)c(/C=N/NC(=O)COc2ccc3c(C)cc(=O)oc3c2)c1`, the Potency was 16.4 µM (active).
For `CCc1ccccc1NC(=O)Cn1c(=O)n(-c2cccc(C)c2)c(=O)c2c1c1cc(OC)ccc1n2C`, the Potency was 2.06 µM (active).
With `O=C(CSc1nc2[nH]ncc2c(=O)n1-c1ccccc1)N1CCCc2ccccc21` the “activity change, negative = growth inhibition” value was -26.4% (inactive).
For `Cc1cccc(-n2ncc(C#N)c2-n2cccc2)c1`, the “activity change, negative = growth inhibition” value was -15.3% (inactive).
In the case of `CC(=NCc1ccco1)C1=C(O)c2ccccc2C1=O`, the “activity change, negative = growth inhibition” value was -22.6% (inactive).
In the case of `C[n+]1ccc(C(=O)NCc2ccccc2)cc1`, the “activity change, negative = growth inhibition” value was 4.77% (inactive).
For `CN(C(=O)c1cccc(NC(=O)C2CCN(C(=O)OC(C)(C)C)CC2)c1)C1CCC1`, the “activity change, negative = growth inhibition” value was -24.9% (inactive).
With `COc1ccc(S(=O)(=O)N2CCC(C(=O)NCCC(=O)NCc3cccc(OC)c3)CC2)cc1` the “activity change, negative = growth inhibition” value was -0.479% (inactive).
In the case of `CCCCc1c(O)nc2n(c1=O)CCS2`, the “activity change, negative = growth inhibition” value was -13.1% (inactive).
For `O=C(O)C(F)(F)C(NCc1ccccc1)c1ccccc1` (centres undefined), the “activity change, negative = growth inhibition” value was -5.89% (inactive).
With `CC(C)N(c1ccccc1)c1ncnc(NCCC(=O)O)c1[N+](=O)[O-]` the “activity change, negative = growth inhibition” value was -3.06% (inactive).
In the case of `CC(=O)C[C@@H]1OC[C@H](C)N1S(=O)(=O)c1ccc(C)cc1`, the “activity change, negative = growth inhibition” value was 1.6% (inactive).
In the case of `Cn1nnnc1SCC(=O)Nc1ccccc1C(=O)NC1CC1`, the “activity change, negative = growth inhibition” value was 9.22% (inactive).
With `COc1ccc(Oc2ncc3nc(C)c(=O)n(-c4ccccc4)c3n2)cc1` the “activity change, negative = growth inhibition” value was -12.7% (inactive).
In the case of `C[C@@H]1CCCCO[C@H](CN(C)Cc2ccccc2)[C@@H](C)CN([C@H](C)CO)C(=O)c2cc(NS(=O)(=O)c3ccc(Cl)cc3)ccc2O1`, the Potency was 16.4 µM (active).
For `CCN(CC)S(=O)(=O)c1ccc(N2CCOCC2)c(C(=O)O)c1`, the “activity change, negative = growth inhibition” value was -3.19% (inactive).
For `CC(=O)N1CCc2cc(Br)cc(S(=O)(=O)CCC(=O)Nc3c(C)n(C)n(-c4ccccc4)c3=O)c21`, the “activity change, negative = growth inhibition” value was -7.36% (inactive).
For `CC(C)NC(=O)N1CCN(c2ccncc2S(=O)(=O)N2CCCCC2)CC1`, the “activity change, negative = growth inhibition” value was 12.7% (inactive).
In the case of `Cn1c(SCC(=O)N2CCCc3ccccc32)nc2ccccc2c1=O`, the Potency was 9.2 µM (active).
With `COCCn1c(C)cc(C(=O)CSc2nc3ccccc3c(=O)n2C(C)COC)c1C` (centres undefined) the Potency was 9.2 µM (active).
For `Oc1ccccc1C=NC1CCCCC1N=Cc1ccccc1O` (centres undefined), the “activity change, negative = growth inhibition” value was 7.72% (inactive).
With `COCCN(CC(=O)Nc1ccccc1C)S(=O)(=O)c1ccc(S(=O)(=O)N2CCCC2)cc1` the “activity change, negative = growth inhibition” value was -15.9% (inactive).
With `O=C(CCc1nc(CN2CCN(S(=O)(=O)c3ccc(Cl)cc3)CC2)no1)N1CCCCC1` the “activity change, negative = growth inhibition” value was -21.3% (inactive).
For `Cc1ccc(-c2cc(C(=O)NN)n[nH]2)o1`, the “activity change, negative = growth inhibition” value was -13% (inactive).
With `Cc1[nH]c2ccccc2c1/C=C(/C#N)C(=O)NC(C)C` the “activity change, negative = growth inhibition” value was -9.84% (inactive).
